Screening results deposited in PubChem by National Center for Advancing Translational Sciences (NCATS).
In the library only some 10% were active in any assay of this set; here they are far more common.
GLS inhibitor: blocks human kidney-isoform glutaminase activity | GLS enzymatic activity, qHTS titration | 410,000 tested, 0.21% active | AID 624170 | Potency, µM (series often up to 45.5 µM), without a hit: top-dose activity change, negative = inhibition, actives largely listed as inhibitors; also: % is scaled to controls: 0 for no effect and ±100 for the full control effect
Target sequence (O94925 whole entry, looked up, canonical isoform): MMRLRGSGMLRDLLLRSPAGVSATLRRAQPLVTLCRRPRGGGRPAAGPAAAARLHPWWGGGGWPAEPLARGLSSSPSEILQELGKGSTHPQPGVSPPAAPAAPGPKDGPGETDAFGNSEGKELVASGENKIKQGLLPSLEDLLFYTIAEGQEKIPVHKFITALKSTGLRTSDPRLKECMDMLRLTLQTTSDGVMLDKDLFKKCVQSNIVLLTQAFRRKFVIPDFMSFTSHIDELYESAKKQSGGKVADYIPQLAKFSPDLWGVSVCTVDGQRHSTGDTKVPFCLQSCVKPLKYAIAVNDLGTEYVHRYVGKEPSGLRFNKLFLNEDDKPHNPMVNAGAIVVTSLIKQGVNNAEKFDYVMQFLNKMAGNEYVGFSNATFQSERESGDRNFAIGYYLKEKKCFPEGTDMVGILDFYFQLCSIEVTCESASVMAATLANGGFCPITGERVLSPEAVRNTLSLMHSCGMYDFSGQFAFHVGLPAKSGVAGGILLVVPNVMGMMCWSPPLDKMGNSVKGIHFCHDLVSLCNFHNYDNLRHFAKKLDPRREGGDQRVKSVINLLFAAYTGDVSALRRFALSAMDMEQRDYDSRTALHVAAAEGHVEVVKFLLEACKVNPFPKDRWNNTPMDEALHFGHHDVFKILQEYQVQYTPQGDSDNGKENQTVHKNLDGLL
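hKGA in 45 mM KH2PO4 (pH 8.2), 0.02% Tween-20 with compound, then 1mM L-Glutamine (stock as added) plus glutamate oxidase/HRP/Amplex red coupling mix. Fluorescence read initially and after 30 min at RT; signal change reflects glutamate formation.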
JMJD2A Tudor inh: blocks the human JMJD2A Tudor domain. AlphaScreen JMJD2A-Tudor / H3K4me3 peptide binding. 390,000 tested, 4.4% active. O75164. Potency, µM (titrated, usually from 114 µM), inactives show at the highest dose activity change, negative = inhibition, usual class: inhibitors; also: % is scaled to controls: 0 for no effect and ±100 for the full control effect; nearly all actives have a fitted effect of over 50% in size
BAZ2B block: BAZ2B (human) inhibition; Q9UIF8; AID 504333; 360,000 tested, 4.4% active; Potency, µM (titrated, usually from 114 µM), without a hit: at the highest dose activity change, negative = inhibition, actives largely listed as inhibitors; AlphaScreen BAZ2B-H3K14Ac peptide displacement; also: % is scaled to controls: 0 for no effect and ±100 for the full control effect; nearly all actives have a fitted effect of over 60% in size
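AlphaScreen displacement: compounds (up to 110uM) incubated 30 min at room temperature with a preformed 50 nM BAZ2B/50 nM biotinylated H3K14Ac peptide complex in PBS pH 7.4 with Tween-20. Donor and acceptor beads at 10 ug/mL final added, 20 min light-protected before reading.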
G9a inh: inhibitors of human histone lysine methyltransferase G9a | 350,000 tested, 8.8% active | G9a H3K9 monomethylation, AlphaScreen, 2 h | Potency, µM (top dose mostly 102 µM), for the others: at the top dose activity, negative = inhibition, hits mostly inhibitors; also: % is scaled to controls: 0 for no effect and ±100 for the full control effect; nearly all actives have a fitted effect of over 75% in size
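Chemiluminescent proximity detection of H3K9 monomethylation, read after 10 min bead incubation in the dark. Reaction: 20 nM G9a, 500 nM biotin-H3K9 peptide, 20 uM SAM cofactor, 2 h, room temperature, following 15 min enzyme-compound preincubation.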
HP1b chromo inh: inhibitors of HP1-beta chromodomain binding to methylated histone tails; P83916; AlphaScreen HP1-beta / biotin-H3K9me3 peptide binding; Potency, µM (series often up to 114 µM), inactives show at the highest dose activity change, negative = inhibition, hits mostly inhibitors; 390,000 tested, 0.56% active; also: nearly all actives have a fitted effect of over 70% in size
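Compound inhibition of the preformed complex between 50 nM HP1-beta and 50 nM biotinylated H3K9me3 peptide was read by AlphaScreen. Buffer was PBS pH 7.4 with 0.01% Tween-20. Incubations ran 30 min at room temperature, with 10 ug/mL donor/acceptor beads.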
Starred values were filed as active, the others as inactive; ! = repeats disagree; [ ] = dose if it differs, or a comment. Calls follow the shape of the dose curve; as a rule, active = well fitted curve in the direction sought with a large enough effect; inconclusive = small, poorly fitted or top-dose-only effect, or another doubt; inactive = no such curve, though single readings can be large; an effect the other way counts as inactive or inconclusive. Potency is read from the fitted curve at half-maximal effect.

Results for CC(=O)Nc1cccc(-c2csc(C(O)c3ccc(F)cc3)n2)c1 (stereo not given) ?
GLS inhibitor: 4%

Results for CCC(CO)Oc1cc(NCc2ccc(Cl)cc2)c2ncn(C(C)C)c2c1 (stereo not given) ?
GLS inhibitor: -3%; JMJD2A Tudor inh: 50µM*; HP1b chromo inh: -21%

How did CC(C)C[C@H](NC(=O)c1nc[nH]c1C(=O)N[C@@H](CC(C)C)C(=O)OCc1ccccc1)C(=O)OCc1ccccc1 do in these assays?
GLS inhibitor: -7%; JMJD2A Tudor inh: -24%; BAZ2B block: -2%; HP1b chromo inh: 42%

How did COc1ccccc1NC(=S)N/N=C1\CC(C)(C)Oc2ccc(O)cc21 do in these assays?
GLS inhibitor: 15%; JMJD2A Tudor inh: -26%; BAZ2B block: -42%; G9a inh: inconclusive; HP1b chromo inh: 7%

What do the screens show for `COc1ccc(S(=O)(=O)NC(C)C(=O)Nc2ccccc2C(F)(F)F)cc1` (stereo not given)?
GLS inhibitor: -6%; JMJD2A Tudor inh: 5%; BAZ2B block: -4%; G9a inh: 11µM*; HP1b chromo inh: 19%

How did CCN(CC)c1ccc(NC(=O)COC(=O)CCC(=O)c2cccs2)cc1 do in these assays?
GLS inhibitor: 18%; JMJD2A Tudor inh: inconclusive; BAZ2B block: 45µM*; G9a inh: -15%[2.33 µM]; HP1b chromo inh: inconclusive

What do the screens show for `N#C/C(=C\c1cccc(F)c1)c1nc(-c2cc3ccccc3oc2=O)cs1`?
GLS inhibitor: 12%; JMJD2A Tudor inh: -9%; BAZ2B block: 5%; G9a inh: 6%[59 µM]; HP1b chromo inh: 43%

How did O=c1oc2c3c(ccc2c2ccccc12)OCN(Cc1ccc(Cl)cc1)C3 do in these assays?
GLS inhibitor: 17%; JMJD2A Tudor inh: -15%; BAZ2B block: -27%; G9a inh: 1.4µM*; HP1b chromo inh: 39%

Results for CCOC(=O)C1CCCN(C(=O)CCc2ccccc2)C1 (stereo not given) ?
GLS inhibitor: 8%; JMJD2A Tudor inh: -15%; BAZ2B block: -4%; G9a inh: 6%; HP1b chromo inh: 21%

Results for CN1CCN(CCC(=O)Nc2ccc(C3CCCC3)cc2)CC1 ?
GLS inhibitor: 0%; JMJD2A Tudor inh: -10%; BAZ2B block: inconclusive; G9a inh: 32µM*; HP1b chromo inh: 36%

Results for CCN/N=C(\Cc1nc2ccccc2[nH]1)c1ccccc1 ?
GLS inhibitor: -26%; JMJD2A Tudor inh: -31%; BAZ2B block: -7%; G9a inh: 16%; HP1b chromo inh: 31%

What do the screens show for `CN(C(=O)c1cccc(C#N)c1)c1nnc(-c2ccncc2)s1`?
GLS inhibitor: 12%; JMJD2A Tudor inh: -5%; BAZ2B block: -1%; G9a inh: inconclusive; HP1b chromo inh: 46%

How did COc1cccc(C(=O)Nc2c3c(nn2-c2ccc(C)cc2C)CS(=O)(=O)C3)c1OC do in these assays?
GLS inhibitor: 1%; JMJD2A Tudor inh: inconclusive; BAZ2B block: -4%; G9a inh: -23%[59 µM]; HP1b chromo inh: 41%

How did CCOC(=O)Cc1nnc(NC(=O)c2ncn[nH]2)s1 do in these assays?
GLS inhibitor: 1%; JMJD2A Tudor inh: 2µM*; BAZ2B block: 8.9µM*; G9a inh: inconclusive; HP1b chromo inh: 14%

What do the screens show for `CC1=C(C(=O)O)N2C(=O)C(NC(=O)c3ccccc3Cl)C2SC1` (stereo not given)?
GLS inhibitor: 0%; JMJD2A Tudor inh: -20%; BAZ2B block: 0%; G9a inh: 1.8µM*; HP1b chromo inh: 43%

What do the screens show for `CC(=O)NC(=S)Nc1ccc(NC(=O)COc2ccc(Cl)cc2)cc1`?
GLS inhibitor: -3%; JMJD2A Tudor inh: -5%; BAZ2B block: -1%; G9a inh: 5.6µM*; HP1b chromo inh: 43%

Results for COC(=O)c1ccc(C(NC(=O)OCc2ccccc2)/C(C)=C/[C@@H](C)C(=O)NCc2ccc(-c3ccccc3)cc2)cc1 (stereo not given in full) ?
GLS inhibitor: -1%; JMJD2A Tudor inh: -19%; BAZ2B block: -7%; G9a inh: 3%; HP1b chromo inh: 16%

How did COc1ccc2[nH]c(=O)c(CN(c3ccccc3)S(=O)(=O)c3ccccc3)cc2c1 do in these assays?
GLS inhibitor: -7%; JMJD2A Tudor inh: -8%; BAZ2B block: -15%; G9a inh: 12%; HP1b chromo inh: 27%

Results for COc1ccccc1NS(=O)(=O)c1cc(NC(=O)C(C)NC(N)=O)ccc1N1CCCC1 (stereo not given) ?
GLS inhibitor: 18%; JMJD2A Tudor inh: -13%; BAZ2B block: -3%; G9a inh: inconclusive; HP1b chromo inh: -10%

Results for CC(C)c1ccc(C2c3c(oc4ccc(Cl)cc4c3=O)C(=O)N2CCCN2CCOCC2)cc1 (stereo not given) ?
GLS inhibitor: -15%; JMJD2A Tudor inh: -14%; BAZ2B block: inconclusive; G9a inh: -41%[59 µM]; HP1b chromo inh: 19%

How did CCN(CC)C(=O)CN1CCN(c2ncccn2)CC1 do in these assays?
GLS inhibitor: -2%; JMJD2A Tudor inh: 4.5µM*; BAZ2B block: 25µM*; G9a inh: 5.6µM*; HP1b chromo inh: inconclusive

Results for CCS(=O)(=O)N1CCN(Cc2ccncc2)CC1 ?
GLS inhibitor: -4%; JMJD2A Tudor inh: 3.5µM*; BAZ2B block: 35µM*; G9a inh: 14µM*; HP1b chromo inh: 50µM*

What do the screens show for `COCCCn1c(C23CC4CC(CC(C4)C2)C3)n[nH]c1=S`?
GLS inhibitor: inconclusive; JMJD2A Tudor inh: 7.9µM*; BAZ2B block: 4%; HP1b chromo inh: 6%

How did COc1ccc(-n2cnc3c(sc4nc(N5CCOCC5)c5c(c43)CCCC5)c2=O)cc1 do in these assays?
GLS inhibitor: 0%; JMJD2A Tudor inh: -4%; G9a inh: 5%; HP1b chromo inh: 4%

Results for COc1cc(C(=O)NCC(=O)OCC(=O)c2ccc[nH]2)cc(OC)c1OC ?
GLS inhibitor: -2%; JMJD2A Tudor inh: -9%; BAZ2B block: 0%; G9a inh: -1%[59 µM]; HP1b chromo inh: 46%

How did CCOc1ccc(CCNC(=O)/C=C/c2ccco2)cc1OCC do in these assays?
GLS inhibitor: 0%; JMJD2A Tudor inh: -34%; BAZ2B block: inconclusive; G9a inh: 35µM*; HP1b chromo inh: 5%

Results for CCN(CC(=O)Nc1ccc(OC)cc1)C(=O)c1cc(-c2cccs2)nn1-c1ccccc1 ?
GLS inhibitor: 0%; JMJD2A Tudor inh: -14%; BAZ2B block: -31%; G9a inh: inconclusive; HP1b chromo inh: 16%

What do the screens show for `COC(=O)C1=C(C(=O)OC)[C@@H]2N(C)c3ccc(OC)cc3[C@@]23C[C@@H](C(=O)OC)N(C(=O)c2ccc(Br)cc2)C3=N1`?
GLS inhibitor: 40%; JMJD2A Tudor inh: 13µM*; BAZ2B block: 20µM*; G9a inh: inconclusive; HP1b chromo inh: -23%

Results for O=C(NCCSc1c[nH]c2ccccc12)c1ccc(Br)o1 ?
GLS inhibitor: -2%; JMJD2A Tudor inh: -12%; BAZ2B block: -10%; G9a inh: 79µM*; HP1b chromo inh: 15%

What do the screens show for `CCOc1ccc(N2C(=O)c3cccnc3C2Nc2ccc(Cl)cc2)cc1` (stereo not given)?
GLS inhibitor: -3%; JMJD2A Tudor inh: -19%; BAZ2B block: -26%; G9a inh: -11%[59 µM]; HP1b chromo inh: 20%

What do the screens show for `CCS(=O)(=O)Nc1c(C(=O)OC)[nH]c2ccccc12`?
GLS inhibitor: 9%; JMJD2A Tudor inh: 5%; BAZ2B block: 11%; G9a inh: 1%; HP1b chromo inh: 24%
